Source: PubChem BioAssay (NCI)
Compounds without any hit were thinned out: in the full panel of roughly 79,000, 15% have a hit. Activity calls are given as the source filed them. Rule as the data show it: active = growth inhibition above about 70%; inactive = the rest.

Experiments:
[1] = NCI Yeast Anticancer Drug Screen. Data for the rad52 strain (AID 147);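 also: 0% = growth of vehicle-treated control cultures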; settings: S. cerevisiae rad52 mutant growth inhibition, stronger effect = higher value
How it was run: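 Screen used a yeast mutant impaired in DNA repair. After compound exposure, growth was measured. Values reflect inhibition compared with vehicle-treated cells.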

[2] = NCI Yeast Anticancer Drug Screen. Data for the wt1 strain (AID 149);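 also: 0% = growth of vehicle-treated wt1 cultures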; settings: S. cerevisiae wt1 strain (SPY 50644) growth inhibition, stronger effect = higher value
How it was run: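 Readout: yeast growth inhibition, normalised to vehicle controls, in the wt1 strain exposed to test compounds.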

[3] = NCI Yeast Anticancer Drug Screen. Data for the mgt1 strain (AID 153); settings: S. cerevisiae mgt1 mutant growth inhibition, stronger effect = higher value
How it was run: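 Genetically defined yeast (mgt1) treated with compound; inhibition of growth expressed against vehicle-treated controls.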

[4] = NCI Yeast Anticancer Drug Screen. Data for the rad50 strain (AID 155);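 also: 0% = growth of vehicle-only cultures of the same strain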; settings: S. cerevisiae rad50 strain growth inhibition, stronger effect = higher value
How it was run: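 Compounds were tested on a yeast strain with an engineered DNA damage repair alteration; the reported value is growth inhibition normalised to vehicle treatment.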

[5] = NCI Yeast Anticancer Drug Screen. Data for the mec2-1 strain (AID 157); settings: S. cerevisiae mec2-1 strain, stronger effect = higher value
How it was run: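 Readout is yeast growth inhibition, normalised to vehicle-treated controls, in the mec2-1 strain exposed to compound.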

[6] = NCI Yeast Anticancer Drug Screen. Data for the rad14 strain (AID 159);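 also: 0% = growth of vehicle-treated control cultures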; settings: S. cerevisiae rad14 strain growth inhibition, stronger effect = higher value
How it was run: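 Compound-treated yeast with a defined DNA-repair lesion; growth inhibition normalised to vehicle-treated cultures.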

[7] = NCI Yeast Anticancer Drug Screen. Data for the sgs1 mgt1 strain (AID 161);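 also: 0% = growth of cultures given vehicle only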; settings: S. cerevisiae sgs1 mgt1 strain, stronger effect = higher value
How it was run: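 Yeast cells carrying a defined DNA-repair defect were exposed to test compounds. Growth inhibition was measured relative to vehicle-treated controls.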

[8] = NCI Yeast Anticancer Drug Screen. Data for the CLN2oe strain (AID 163);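 also: 0% = growth of vehicle-only control cultures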; settings: S. cerevisiae CLN2oe strain, stronger effect = higher value
How it was run: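 Values reflect how much compound exposure reduced yeast growth, referenced to vehicle-exposed cells. Assay organism is a strain with a defined genetic change affecting cell-cycle control.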

[9] = NCI Yeast Anticancer Drug Screen. Data for the cln2 rad14 strain (AID 165);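 also: 0% = growth equal to vehicle treated cultures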; settings: S. cerevisiae cln2 rad14 strain, stronger effect = higher value
How it was run: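 Relative to vehicle controls, growth inhibition of compound-treated cln2 rad14 yeast was recorded.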

[10] = NCI Yeast Anticancer Drug Screen. Data for the bub3 strain (AID 167); settings: S. cerevisiae bub3 mutant strain, stronger effect = higher value
How it was run: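 Growth of a checkpoint-deficient yeast mutant is measured after compound exposure. Values represent inhibition relative to vehicle.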

[11] = NCI Yeast Anticancer Drug Screen. Data for the wt2 strain (AID 169);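 also: 0% = growth of vehicle-treated yeast cultures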; settings: S. cerevisiae wt2 strain growth inhibition, stronger effect = higher value
How it was run: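 Values express reduction in yeast growth under compound treatment, referenced to vehicle-treated cells.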

[12] = NCI Yeast Anticancer Drug Screen. Data for the mlh1 strain (AID 171);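 also: 0% = growth of vehicle-treated control cultures of the same strain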; settings: S. cerevisiae mlh1 strain growth inhibition, stronger effect = higher value
How it was run: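 Steps: expose the defined-mutant yeast strain to compound; expose a parallel culture to vehicle; measure growth; express compound effect as inhibition relative to the vehicle culture.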

[13] = NCI Yeast Anticancer Drug Screen. Data for the sgs1 strain (AID 173);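 also: 0% = growth of vehicle-only control cultures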; settings: S. cerevisiae sgs1 mutant, stronger effect = higher value
How it was run: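 Treat defined-mutant yeast with compound; measure growth; calculate inhibition relative to vehicle-treated cells.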

[14] = NCI Yeast Anticancer Drug Screen. Data for the mlh1 rad18 strain (AID 175); settings: S. cerevisiae mlh1 rad18 strain growth inhibition, stronger effect = higher value
How it was run: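 Test agents were incubated with a yeast strain of defined genotype (DNA damage repair defect). Inhibition of growth was derived by comparison with vehicle-exposed cultures.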

[15] = NCI Yeast Anticancer Drug Screen. Data for the rad18 strain (AID 177); settings: S. cerevisiae rad18 mutant growth inhibition, stronger effect = higher value
How it was run: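 A genetically defined yeast mutant impaired in DNA damage repair was treated with test compounds, then its growth was measured against cultures receiving vehicle alone.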

[16] = at 5.0 µM (retest, dose inferred, filed as 0.5)
[17] = at 50.0 µM (retest, dose inferred, filed as 5.0)

Measured: growth inhibition

Clc1cccc(C(Nc2nncs2)Nc2nncs2)c1Cl
inactive: [1]; at 1.2 µM -1% | [1]; at 3.7 µM 2% | [1]; at 11.0 µM 9% | [1]; at 33.0 µM 28% | [2]; at 1.2 µM -2% | [2]; at 3.7 µM -1% | [2]; at 11.0 µM 0% | [2]; at 33.0 µM 11% | [2]; at 100.0 µM 34% | [3]; at 1.2 µM 0% | [3]; at 3.7 µM 0% | [3]; at 11.0 µM 0% | [3]; at 33.0 µM 12% | [3]; at 100.0 µM 49% | [4]; at 1.2 µM 4% | [4]; at 3.7 µM 48% | [4]; [16] 0% | [4]; at 11.0 µM 22% | [4]; at 33.0 µM 42% | [4]; [17] 37% | [4]; at 50.0 µM 51.1% | [5]; at 1.2 µM -1% | [5]; at 3.7 µM 4% | [5]; [16] 1% | [5]; at 11.0 µM 7% | [5]; at 33.0 µM 19% | [5]; [17] 29% | [5]; at 50.0 µM 20.7% | [5]; at 100.0 µM 51% | [6]; at 1.2 µM -2% | [6]; at 3.7 µM -2% | [6]; at 11.0 µM 2% | [6]; at 33.0 µM 19% | [7]; [16] 1% | [7]; [17] 50% | [7]; at 50.0 µM 66.5% | [8]; at 1.2 µM -1% | [8]; at 3.7 µM -2% | [8]; at 11.0 µM -1% | [8]; at 33.0 µM 9% | [8]; at 100.0 µM 34% | [9]; [16] -3% | [9]; [17] 25% | [9]; at 50.0 µM -2.6% | [10]; at 1.2 µM 0% | [10]; at 3.7 µM 0% | [10]; [16] -6% | [10]; at 11.0 µM 0% | [10]; at 33.0 µM 12% | [10]; [17] 14% | [10]; at 50.0 µM -20.6% | [11]; at 1.2 µM -2% | [11]; at 3.7 µM 8% | [11]; at 11.0 µM 1% | [11]; at 33.0 µM 19% | [11]; at 100.0 µM 54% | [12]; at 1.2 µM -1% | [12]; at 3.7 µM 0% | [12]; at 11.0 µM 3% | [12]; at 33.0 µM 16% | [12]; at 100.0 µM 49% | [13]; at 1.2 µM -1% | [13]; at 3.7 µM 3% | [13]; at 11.0 µM 16% | [13]; at 33.0 µM 51% | [14]; [16] 3% | [14]; [17] 57% | [14]; at 50.0 µM 55.3% | [15]; at 1.2 µM -4% | [15]; at 3.7 µM 6% | [15]; at 11.0 µM 14% | [15]; at 33.0 µM 42%
active: [1]; at 100.0 µM 70% | [4]; at 100.0 µM 83% | [6]; at 100.0 µM 71% | [10]; at 100.0 µM 77% | [13]; at 100.0 µM 86% | [15]; at 100.0 µM 87%
